According to PubChem BioAssay:

These compounds were tested against Left-right determination factor 2 (Homo sapiens) (UniProt O00292) (assay: LEFTY2 binders on small-molecule microarrays, primary screen, biochemical, small-molecule microarray, 635 nm fluorescence scan (AID 1110)). Settings: LEFTY2 binding, higher = more signal.
Left-right determination factor 2 (Homo sapiens), sequence (O00292 whole entry, looked up): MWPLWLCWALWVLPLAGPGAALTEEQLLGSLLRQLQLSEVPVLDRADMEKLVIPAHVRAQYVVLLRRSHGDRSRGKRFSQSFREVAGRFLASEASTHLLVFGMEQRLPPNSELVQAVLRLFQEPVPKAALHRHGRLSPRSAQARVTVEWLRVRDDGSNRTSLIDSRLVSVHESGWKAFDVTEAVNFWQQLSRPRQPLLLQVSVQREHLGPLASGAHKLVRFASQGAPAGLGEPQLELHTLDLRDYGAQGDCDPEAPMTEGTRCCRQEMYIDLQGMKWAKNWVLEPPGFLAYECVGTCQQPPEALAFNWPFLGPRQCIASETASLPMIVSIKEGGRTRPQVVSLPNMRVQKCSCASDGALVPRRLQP
In the case of `CO[C@H]1O[C@H](CO)[C@@H](OC(=O)Nc2ccc(Br)cc2)[C@@H]2OC(=O)[C@@H](Cc3ccccc3)C/C=C/C[C@H](Cc3ccccc3)C(=O)O[C@@H]12`, the composite z-score is reported as 0.142.
`C#CCN(Cc1ccccc1Br)[C@H](/C=C/c1ccccc1)[C@@H](O)Cc1ccccc1` gave a composite z-score of -0.81.
`CCCCCN1CC=CC23O[C@@H]4/C=C\CCCOC(=O)C4[C@H]2C(=O)N(C(C)CO)[C@@H]3C1=O` (stereo partly specified) was tested, and the composite z-score was -1.67.
For `CCCCCN1CC=CC23O[C@@H]4C=CCCOC(=O)C4[C@H]2C(=O)N(CCCCCCO)[C@@H]3C1=O` (stereo partly specified), the composite z-score was -0.287.
In the case of `NC(=O)[C@@]1(Cc2ccccc2)COC(c2ccc(OCCCO)cc2)=N1`, the composite z-score is reported as -0.263.
In the case of `COC(=O)[C@@]1(Cc2ccc(OC)cc2)[C@H]2c3cc(C(=O)N4CCCC4)n(CCO)c3C[C@H]2CN1C(=O)c1ccccc1`, the composite z-score is reported as -0.352.

What follows are compounds tested against Calmodulin-1 (Homo sapiens) (UniProt P0DP23) (assay: CALM1 binders on microarrays, EGTA buffer, profiling panel, biochemical, small-molecule microarray, Cy5-labelled CALM1 (AID 1111;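 note: labelled calmodulin applied in Tris saline Tween buffer holding calcium plus EGTA and DTT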)). Settings: Cy5-CALM1 binding fluorescence, higher = more signal.
Compound `O=C(O)[C@@H]1[C@@H]2C(=O)N(c3ccccc3)C(=O)[C@@H]2C[C@@H]1Sc1ccccc1` has a composite z-score of 0.172.
`CCCCN1CC=CC23O[C@@H]4/C=C\CCC(C)OC(=O)C4[C@H]2C(=O)N(CCCO)[C@@H]3C1=O` (stereo partly specified) showed a composite z-score of -0.0083.
Work on `CN(C)C(=O)[C@]1(CCC(=O)OC(C)(C)C)N=C(c2ccc(OCCCO)cc2)O[C@@H]1c1ccccc1CN=[N+]=[N-]` yielded a composite z-score of 2.31.
`CCCCCC1=C2CNC(C)(C(=O)OC)C=C2C(C)C1=O` (stereo unspecified) gave a composite z-score of 0.764.
In the case of `CCOC(=O)C[C@H]1[C@H](OC(=O)c2cc3ccccc3oc2=O)[C@@H](NC(=O)c2ccc3ccccc3n2)c2cc(OCCCO)ccc2N1C(=O)Cc1ccc(OC)cc1`, the composite z-score is reported as 0.228.
In the case of `CS(=O)(=O)CCOC(=O)C1=CC(CCCO)=CC(c2ccc(CN3CCCC3)cc2)N(Cc2sc3ccccc3c2Cl)C=C1C(=O)OCCS(C)(=O)=O` (stereo unspecified), the composite z-score is reported as 2.26.
In the case of `NC(=O)NCC#Cc1ccc2c(c1)[C@]1(C(=O)N2)[C@H](c2ccccc2OCCO)N2[C@H](c3ccccc3)[C@H](c3ccccc3)OC(=O)[C@H]2[C@@H]1C(=O)NC[C@H](O)c1ccccc1`, the composite z-score is reported as -0.157.
For `CC(C)N1C(=O)c2ccccc2[C@@H](C(=O)NCCN2CCOCC2)[C@@H]1c1ccc(CO)cc1`, the composite z-score was -0.346.
With `COCCOC(=O)N1C(=O)[C@@]2(c3cc(C#CC4=CCCCC4)ccc31)[C@H](C(=O)Nc1nc3ccccc3s1)[C@H]1C(=O)O[C@H](c3ccccc3)[C@H](c3ccccc3)N1[C@@H]2c1ccc(O)cc1` the composite z-score was 1.07.
Compound `COc1ccc(CCNC(=O)[C@@]2(Sc3ccc(C)cc3)CC(=O)N(Cc3ccccc3C(F)(F)F)[C@@H]2c2ccc(CO)cc2I)cc1` has a composite z-score of 0.138.
With `COc1ccc([Si](C)(C)[C@H]2[C@H](CC(=O)N3CCC[C@H]3CO)O[C@@]3(C(=O)N(Cc4ccc(N5CCOC5=O)cc4)c4ccccc43)[C@@H]2C)cc1` the composite z-score was 0.655.
In the case of `COc1cc(OC)c(C(O)C2C=CC3C(=O)N(Cc4ccccc4)C(=O)C3N2n2cnnc2)cc1Br` (stereo unspecified), the composite z-score is reported as 0.181.
`[N-]=[N+]=Nc1ccccc1C[C@@]1(C(=O)N2CCOCC2)N=C(c2ccc(OCCCO)cc2)O[C@@H]1c1ccccc1` was tested, and the composite z-score was 1.37.
In the case of `Cc1ccc(C(C)CC(O)C2C=CC3C(=O)N(c4ccccc4)C(=O)C3N2Nc2ccccc2)o1` (stereo unspecified), the composite z-score is reported as 1.3.
`CCOC(=O)C[C@H]1[C@H](OC(=O)c2ccc(C(=O)c3ccccc3)cc2)[C@@H](NC(=O)c2ccc(-c3ccccc3)cc2)c2cc(OCCCO)ccc2N1C(=O)Cc1ccc(OC)cc1` gave a composite z-score of 0.439.
`CCOC(=O)C1=C[C@@H](C(C)C)N(S(=O)(=O)c2ccc(C)cc2)[C@H]1c1ccc(C(F)(F)F)cc1` gave a composite z-score of 1.07.
`C=C[C@H]1C(C(=O)OCC)=CC[C@@H](c2ccccc2)N1S(=O)(=O)c1ccc(C)cc1` was tested, and the composite z-score was 0.577.
With `CCCCCCCCCCC(O)C1C=CC2C(=O)N(c3ccccc3)C(=O)C2N1Nc1ccc(C#N)cc1` (stereo unspecified) the composite z-score was 2.48.
Compound `O=C1C[C@]2(c3ccc([N+](=O)[O-])cc3)C(=O)N(C3CC3)c3cc(CO)ccc3[C@H]2N1CC12CC3CC(CC(C3)C1)C2` has a composite z-score of -0.448.
`C=C[C@H](C)[C@H](OC(=O)Nc1ccc(SC)cc1)c1ccc(OCCO)cc1` showed a composite z-score of 0.272.
Work on `O=C1OCCC=C[C@H]2OC34C=CCN(c5ccc6ccccc6c5)C(=O)[C@H]3N(CCCO)C(=O)[C@@H]4C12` (stereo partly specified) yielded a composite z-score of -0.834.
`CCCCN1CC=CC23O[C@@H]4/C=C\CCCOC(=O)C4[C@H]2C(=O)N(CCO)[C@@H]3C1=O` (stereo partly specified) was tested, and the composite z-score was -0.343.
`COc1cc2c(cc1O)C(c1cccs1)N(Cc1cc3c(cc1Br)OCO3)CC2` (stereo unspecified) was tested, and the composite z-score was 1.88.
For `CCCC[C@@H](O)C1=C(COc2ccccc2)C[C@H]2C(=O)N(Cc3ccccc3)C(=O)[C@H]2[C@H]1CO`, the composite z-score was 0.422.
`COc1cc(C(O)C2C=CC3C(=O)N(C)C(=O)C3N2Nc2ccccc2)cc(OC)c1OC` (stereo unspecified) was tested, and the composite z-score was 1.8.
`COCCOC(=O)N1C(=O)[C@@]2(c3cc(C#CCCO)ccc31)[C@H](c1ccc(OCCO)cc1)N1[C@H](c3ccccc3)[C@H](c3ccccc3)OC(=O)[C@H]1[C@@H]2C(=O)Nc1nc2ccccc2s1` showed a composite z-score of 0.751.
With `C=CCNC(=O)[C@@H]1[C@H]2C(=O)O[C@H](c3ccccc3)[C@H](c3ccccc3)N2[C@H](c2ccc(OCCO)cc2)[C@@]12C(=O)N(C(=O)OCCOC)c1ccc(C#Cc3ccc(OC)cc3)cc12` the composite z-score was 1.6.
`N#Cc1ccc(NN2C(C(O)c3ccc(Br)cc3)C=CC3C(=O)N(c4ccccc4)C(=O)C32)cc1` (stereo unspecified) gave a composite z-score of 1.53.
In the case of `CCCC=C(CCC)[C@@H](NC(=O)C(C)(C)C)c1ccc(C(=O)OC)cc1`, the composite z-score is reported as 1.72.
`CO[C@H]1O[C@H](CO)[C@@H](OC(=O)Nc2ccc(Br)cc2)[C@@H]2OC(=O)[C@@H](Cc3ccccc3)C/C=C/C[C@H](Cc3ccccc3)C(=O)O[C@@H]12` showed a composite z-score of 0.534.
`C#CCN(Cc1ccccc1Br)[C@H](/C=C/c1ccccc1)[C@@H](O)Cc1ccccc1` gave a composite z-score of -1.03.
`CCCCCN1CC=CC23O[C@@H]4/C=C\CCCOC(=O)C4[C@H]2C(=O)N(C(C)CO)[C@@H]3C1=O` (stereo partly specified) was tested, and the composite z-score was -0.452.
Compound `CCCCCN1CC=CC23O[C@@H]4C=CCCOC(=O)C4[C@H]2C(=O)N(CCCCCCO)[C@@H]3C1=O` (stereo partly specified) has a composite z-score of -0.711.
Compound `NC(=O)[C@@]1(Cc2ccccc2)COC(c2ccc(OCCCO)cc2)=N1` has a composite z-score of 0.435.
In the case of `COC(=O)[C@@]1(Cc2ccc(OC)cc2)[C@H]2c3cc(C(=O)N4CCCC4)n(CCO)c3C[C@H]2CN1C(=O)c1ccccc1`, the composite z-score is reported as 0.841.
